{"source": "PubChem BioAssay (NCATS)", "note": "Results filed as inconclusive are left out. Activity calls are given as the source filed them. Calls follow the shape of the dose curve; as a rule, active = well fitted cell-killing curve with a large enough effect; inconclusive = small, poorly fitted or top-dose-only effect; inactive = flat fitted curve, though single readings scatter. Potency is read from the fitted curve at half-maximal effect.", "data": [{"assay": "Cell Viability - LYMP2-012 (AID 982);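 also: cellular ATP by luciferase luminescence where a drop means cytotoxicity; cells exposed to compound for one day before reading; nearly all actives have a fitted effect of over 55% in size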;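 as to activity change, negative = cytotoxicity: 0% = DMSO only and full loss = 92 µM tetraoctylammonium bromide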", "conditions": "LYMP2-012 lymphoblastoid cell viability qHTS; series mostly up to 92.2 µM; activity change, negative = cytotoxicity: at the top concentration", "text": "NIH Chemical Genomics Center [NCGC]\nNIH Molecular Libraries Screening Centers Network [MLSCN]\nNational Institutes of Environmental Health Sciences [NIEHS]\nNational Toxicology Program [NTP]\nWe have developed a 1536-well cell-based assay for quantitative high throughput screening (qHTS) against a number of cell lines to determine in vitro cytotoxicity of small molecules. This particular assay uses a human lymphoblastoid cell line (LYMP2-012) purchased from Coriell Institute for Medical Research.\nNCGC Assay Protocol Summary:\nThe CellTiter-Glo luminescent cell viability assay (Promega) is a homogeneous method to measure the number of viable cells in culture. The end point readout of this assay is based on quantitation of intracellular ATP, an indicator of metabolic activity, using the luciferase reaction. Luciferase catalyzes the oxidation of beetle Luciferin to oxyluciferin and light in the presence of ATP. The luminescent signal is proportional to amount of ATP present.\nUsing the CellTiter-Glo luminescent cell viability assay, the amount of cellular ATP was measured in the lymphoblastoid cell line with complete culture medium following compound treatment for 24 hours. The assay was performed in opaque white Kalypsys 1536-well plates. In the screen, tetraoctylammonium bromide was used as positive control. Library compounds were measured for their ability to cause acute toxicity in the cell line, as reflected by a decrease in intracellular ATP levels, in a concentration-dependent manner. […] AC50 values were determined from concentration-response data modeled with the standard Hill equation.\nqHTS protocol for CellTiter Glo lymphoblastoid cellular assay\n[Step] [Parameter] [Value] [Description]\n1. Reagent; 5 uL; 2500 lymphoblastoid cells/well\n2. Time; 5 hr; 37 C incubation\n4. Controls; 23 nL; Tetraoctylammonium bromide 6.4pM to 92 uM\n5. Time; 24 hr; 37 C incubation\n6. Reagent; 5 uL; CellTiter Glo reagent\n7. Time; 30 min; Room Temperature\n8. Detection; Luminescence; Viewlux plate reader\nKeywords: cell viability, cytotoxicity, lymphoblastoid cell line, luminescence, NTPHTS, NTPHTS_NCGC, NIEHS, DSSTox, MLSMR, MLSCN, NIH Roadmap, qHTS, NCGC", "values": [{"smiles": "Nc1ncnc2c1ncn2[C@H]1CC[C@@H](CO)O1", "activity change, negative = cytotoxicity": "-13.4% (inactive)"}, {"smiles": "CC(C)(C)CC(C)(C)c1ccc(OCCO)cc1", "activity change, negative = cytotoxicity": "-12.4% (inactive)"}, {"smiles": "Oc1ccc(/C=C/c2cc(O)cc(O)c2)cc1", "activity change, negative = cytotoxicity": "-23.5% (inactive)"}, {"smiles": "C/C=C/C=C/C(=O)O", "activity change, negative = cytotoxicity": "2.47% (inactive)"}, {"smiles": "CC1=CC(=O)NS(=O)(=O)O1", "activity change, negative = cytotoxicity": "-3.69% (inactive)"}, {"smiles": "NCCN", "activity change, negative = cytotoxicity": "-7.5% (inactive)"}, {"smiles": "CCCCO", "Potency": "inactive"}, {"smiles": "c1ccc2ccccc2c1", "activity change, negative = cytotoxicity": "-1.21% (inactive)"}, {"smiles": "[O-][N+](=Nc1ccccc1)c1ccccc1", "activity change, negative = cytotoxicity": "19.4% (inactive)"}, {"smiles": "O=P(O)(O)O", "activity change, negative = cytotoxicity": "-0.523% (inactive)"}, {"smiles": "OC[C@H]1O[C@@H]2O[C@H]3[C@H](O)[C@@H](O)[C@@H](O[C@H]4[C@H](O)[C@@H](O)[C@@H](O[C@H]5[C@H](O)[C@@H](O)[C@@H](O[C@H]6[C@H](O)[C@@H](O)[C@@H](O[C@H]7[C@H](O)[C@@H](O)[C@@H](O[C@H]1[C@H](O)[C@H]2O)O[C@@H]7CO)O[C@@H]6CO)O[C@@H]5CO)O[C@@H]4CO)O[C@@H]3CO", "activity change, negative = cytotoxicity": "3.69% (inactive)"}, {"smiles": "C=C1C(CCl)(CCl)C2(Cl)C(Cl)C(Cl)C1(Cl)C2(Cl)Cl", "note": "(stereo not drawn)", "Potency": "39.8 µM (active)"}, {"smiles": "Nc1ccc(N=Nc2ccccc2)c(N)n1", "activity change, negative = cytotoxicity": "-22% (inactive)"}, {"smiles": "Cc1ncc[nH]1", "activity change, negative = cytotoxicity": "6.5% (inactive)"}, {"smiles": "CCCCC", "activity change, negative = cytotoxicity": "1.31% (inactive)"}, {"smiles": "OCc1ccccc1", "activity change, negative = cytotoxicity": "-5.88% (inactive)"}, {"smiles": "ClC(Cl)Cl", "activity change, negative = cytotoxicity": "-0.25% (inactive)"}, {"smiles": "CC1=CCC2CC1C2(C)C", "note": "(stereo not drawn)", "activity change, negative = cytotoxicity": "-6.69% (inactive)"}, {"smiles": "C[C@H](CCC(=O)O)[C@H]1CC[C@H]2[C@@H]3[C@H](O)C[C@@H]4C[C@H](O)CC[C@]4(C)[C@H]3C[C@H](O)[C@]12C", "activity change, negative = cytotoxicity": "4.45% (inactive)"}, {"smiles": "CO/N=C(/C(=O)N[C@@H]1C(=O)N2C(C(=O)O)=C(COC(N)=O)CS[C@H]12)c1ccco1", "activity change, negative = cytotoxicity": "2.77% (inactive)"}, {"smiles": "CO", "activity change, negative = cytotoxicity": "3.06% (inactive)"}, {"smiles": "Oc1cccc(O)c1O", "activity change, negative = cytotoxicity": "-26.4% (inactive)"}, {"smiles": "O=c1n(CC2CO2)c(=O)n(CC2CO2)c(=O)n1CC1CO1", "note": "(stereo not drawn)", "Potency": "25.1 µM (active)"}, {"smiles": "OB(O)O", "activity change, negative = cytotoxicity": "4.35% (inactive)"}, {"smiles": "CC(C)O", "activity change, negative = cytotoxicity": "-2.02% (inactive)"}, {"smiles": "COC(=O)c1ccccc1O", "activity change, negative = cytotoxicity": "-1.02% (inactive)"}, {"smiles": "OCl", "activity change, negative = cytotoxicity": "1.81% (inactive)"}, {"smiles": "Nc1nccs1", "activity change, negative = cytotoxicity": "0.911% (inactive)"}, {"smiles": "OCC(O)CO", "Potency": "inactive"}, {"smiles": "CCOC(C)OCC", "activity change, negative = cytotoxicity": "-2.15% (inactive)"}, {"smiles": "NC(N)=O", "activity change, negative = cytotoxicity": "13.4% (inactive)"}, {"smiles": "CC[C@H]1OC(=O)[C@H](C)[C@@H](O[C@H]2C[C@@](C)(OC)[C@@H](O)[C@H](C)O2)[C@H](C)[C@@H](O[C@@H]2O[C@H](C)C[C@H](N(C)C)[C@H]2O)[C@](C)(O)C[C@@H](C)CN(C)[C@H](C)[C@@H](O)[C@]1(C)O", "activity change, negative = cytotoxicity": "-21.1% (inactive)"}, {"smiles": "Cc1ccc(S(=O)(=O)O)cc1C", "activity change, negative = cytotoxicity": "-20.6% (inactive)"}]}]}
